Data on 91 molecules can be found in PubChem BioAssay AID1851 (National Center for Advancing Translational Sciences (NCATS), 2009).

Hit rate of the full screen: of about 16,000 compounds, about 5,800 (36%) were called active. Another 23% or so got no clear call; they are omitted. This is one part of the list. Unmarked numbers belong to inactive results. Calls follow the shape of the dose curve; as a rule, active = well fitted curve in the direction sought with a large enough effect; inconclusive = small, poorly fitted or top-dose-only effect, or effect the other way; inactive = no such curve, though single readings can be large or run the other way.
% is scaled to controls: 0 for no effect and ±100 for the full control effect.

In the assay the target is Cytochrome P450 2C19 (Homo sapiens) (UniProt P33261). Briefly: Cytochrome panel assay with activity outcomes. Conditions: recombinant CYP, pro-luciferin dealkylation, luminescence, p450-cyp2c19; series mostly up to 57.1 µM; activity, negative = inhibition: at the top concentration.
Sequence of Cytochrome P450 2C19 (Homo sapiens) (P33261 whole entry, looked up): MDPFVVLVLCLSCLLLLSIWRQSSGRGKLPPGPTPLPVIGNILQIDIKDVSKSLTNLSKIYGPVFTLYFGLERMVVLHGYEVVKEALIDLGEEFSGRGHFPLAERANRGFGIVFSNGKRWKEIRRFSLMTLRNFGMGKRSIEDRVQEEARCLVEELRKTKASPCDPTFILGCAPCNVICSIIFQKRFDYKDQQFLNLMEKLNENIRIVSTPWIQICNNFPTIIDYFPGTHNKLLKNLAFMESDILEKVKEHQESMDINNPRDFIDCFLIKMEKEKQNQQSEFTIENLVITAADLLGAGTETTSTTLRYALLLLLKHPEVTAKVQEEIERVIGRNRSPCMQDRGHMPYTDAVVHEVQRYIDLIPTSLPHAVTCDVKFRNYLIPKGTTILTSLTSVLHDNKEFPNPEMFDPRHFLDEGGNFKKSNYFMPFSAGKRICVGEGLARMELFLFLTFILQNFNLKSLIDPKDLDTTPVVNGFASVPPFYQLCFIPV
As for `O=C(CC(NS(=O)(=O)c1ccc(Cl)cc1)c1ccco1)NCc1ccco1` (stereo unspecified), the AC50 (commonly the midpoint of the concentration-response curve, whichever way the signal moves) was 7.94 µM (active).
Turning to `CCN(CC)CCC(=O)Nc1ccc2c(c1)N(C(=O)CN(CC)CC)c1ccccc1CC2`, the “activity, negative = inhibition” value was -22.9%.
As for `CC(C)(C)C(=O)N1CCC(O)(CS(=O)(=O)Cc2ccc(Cl)cc2)CC1`, the “activity, negative = inhibition” value is -29.6%.
`COC(=O)[C@@H]1O[C@@H](c2c(OC)c(OC)c(C)c(OC)c2OC)[C@H](C)[C@@H](O)[C@@H]1C`: the activity, negative = inhibition was -37.9% [at 11.4 µM].
As for `O[C@H](CNc1ccccn1)c1ccccc1`, the activity, negative = inhibition was -7.78% [at 11.4 µM].
Regarding `Cn1c(=O)c2c(ncn2CC(COCc2ccccc2Cl)OCc2ccccc2Cl)n(C)c1=O` (stereo unspecified), the AC50 is 8.91 µM (active).
On to `C=CCOc1ccc(CNC(C)(C)CO)cc1OC`, for which the “activity, negative = inhibition” value is 23.4%.
`C[C@@]1(C(=O)O)CCC[C@@H]1C(=O)O`: the activity, negative = inhibition is 40% [at 11.4 µM].
Still for that read-out and setting: as for `O=C(c1ccco1)N1CCN(c2cc(=O)n(C3CCCCC3)c(=O)[nH]2)CC1`, the figure is -38.6%.
For the molecule `N[C@@H]1[C@@H]2[C@@H]3C[C@H]4N(CC[C@@]14C(=O)C(=O)O)CC3=CCO[C@@H]2CC(=O)O`, the activity, negative = inhibition is -13.5% [at 11.4 µM].
For `Cc1sc2nc(SCc3nc(-c4cccs4)no3)n(-c3ccccc3)c(=O)c2c1C`, the “activity, negative = inhibition” value was -7.06%.
As for `COc1ccc(CN2C(=O)c3ccccc3C(/C=N\OCc3ccc(F)cc3)C2=O)cc1` (stereo unspecified), the AC50 is 2.51 µM (active).
In the case of `O=C(CN(Cc1ccco1)C(=O)c1cccc(Cl)c1)Nc1c(Cl)cc(Cl)cc1Cl`, the AC50 is 10 µM (active).
With `O=C(Cn1c(C(F)(F)F)nc2ccccc21)c1ccccc1`, the AC50 is 3.98 µM (active).
In the case of `COc1ccc(-n2cccc2C=O)cc1OC`, the “activity, negative = inhibition” value is -13.9%.
For `CCCc1nn2c(=O)c(C(c3ccc(C)cc3)c3c(O)nc4sc(CCC)nn4c3=O)c(O)nc2s1`, the “activity, negative = inhibition” value is -17.5%.
As to `O=C1c2cccc3c(Cl)ccc(c23)C(=O)N1O`, the “activity, negative = inhibition” value is -13.7%.
On the same count and under the same terms, the result for `CC(C)=CCC/C(C)=C/CO/N=C1/C[C@@H](O)[C@@H](O)[C@@H]2[C@@H]3C(=O)N(C4CCCCC4)C(=O)[C@H]3CC[C@@H]12` reads -41.2% [at 11.4 µM].
As to `Cc1ccc(CNC(=O)Cn2cncn2)cc1`, the AC50 is 7.94 µM (active).
Turning to `NC(=O)CNC(=O)[C@@H]1CC2(CC(c3cccc([N+](=O)[O-])c3)=NO2)CN1C(=O)c1ccccc1` (stereo partly specified), the “activity, negative = inhibition” value was -22.4%.
For the molecule `COc1cccc(-c2ccc3ncnc(N4CCOCC4)c3c2)c1`, the AC50 was 3.98 µM (active).
Turning to `CCC(NC(=O)C1(C)CC1(Br)Br)c1ccc(C)cc1` (stereo unspecified), the AC50 is 2.51 µM (active).
Consider `COc1ccc(C2C(=O)N(CCc3ccccc3)CC(=O)N2C2CCCC2)cc1` (stereo unspecified), for which the AC50 is 11.2 µM (active).
For `CCOc1ccc(NC(=O)N(C2CCCCC2)C(C)c2ccncc2)cc1` (stereo unspecified), the AC50 is 7.08 µM (active).
On the same count and under the same terms, as for `Cc1nc(-c2cccnc2)sc1C(=O)Nc1ccc(Cl)cc1`, the figure is 11.2 µM (active); as for `CCc1ccc(N(C(=O)c2csnn2)C(C(=O)NCc2ccccc2)c2ccco2)cc1` (stereo unspecified), 3.16 µM (active).
Turning to `O=C1C(Cc2ccccc2)C(c2ccccc2)N1c1ccccc1` (stereo unspecified), the AC50 was 1.26 µM (active).
As to `COc1ccc(CO/N=C/c2c(C)[nH]c(=O)[nH]c2=O)cc1`, the “activity, negative = inhibition” value was -20%.
In the case of `N#Cc1cccc(NC(=O)N2CCCC3(CCN(C(=O)c4cccc(F)c4)CC3)C2)c1`, the “activity, negative = inhibition” value is -37.4%.
On the same count and under the same terms, the result for `NC(=O)C(=O)O` reads 9.7%.
Still for that read-out and setting: the result for `CC[C@H](NC(=O)c1c(C)c(-c2ccccc2)nc2ccccc12)c1ccccc1` reads -15%.
For `O=C(NCc1ccccc1)C12CN(Cc3ccccc3)CC1C(c1cccc([N+](=O)[O-])c1)=NO2` (stereo unspecified), the AC50 was 2.51 µM (active).
With `COCCn1c(=O)c(C)nc2cnc(N3CCN(C)CC3)nc21`, the “activity, negative = inhibition” value was 5.94%.
In the case of `O=C(Oc1ccccc1)N1CCC2(CC1)CCN(c1ncccn1)CC2`, the “activity, negative = inhibition” value was -25.4%.
On to `COc1ccc(C(=S)Nc2ccccc2)cc1`, for which the AC50 is 3.98 µM (active).
As for `CN(C)Cc1ccccc1-c1nc(N(C)Cc2ccco2)c2ccccc2n1`, the “activity, negative = inhibition” value is -26.2%.
On the same count and under the same terms, as for `COc1ccc(-c2nc3cnc(N4CCN(C)CC4)nc3n(CCC#N)c2=O)cc1`, the figure is -0.278%.
Still for that read-out and setting: as for `C=CCOc1ccc(CNC(C)(C)CO)cc1OCC`, the figure is 68%.
Take `O=C(Oc1ccccc1)N1CCC2(CC1)CN(c1ncccn1)C2`: the “activity, negative = inhibition” value is -27.7%.
Turning to `COCC(C)NCc1cccc(C)c1` (stereo unspecified), the “activity, negative = inhibition” value was -18%.
Same read-out and setting: as for `Cc1ccc(C(=O)Oc2cc(C)n(C)c(=O)c2)cc1`, the figure is -24.2%.
On to `O=c1c2cc(Br)ccc2[nH]c(=S)n1Cc1cccnc1`, for which the AC50 is 1.58 µM (active).
The same measure, in the same setting: the result for `Brc1ccc(/C=C/C=N/Nc2nc3ccccc3s2)cc1` reads 3.55 µM (active).
For the molecule `Cn1c(=O)c2[nH]c(/N=N\N3CCN(CCO)CC3)nc2n(C)c1=O`, the activity, negative = inhibition was 7.88% [at 11.4 µM].
With `O=C(NCc1cccnc1)[C@@H]1[C@@H](C(=O)O)[C@H]2CC[C@@H]1O2`, the activity, negative = inhibition was 23.6% [at 11.4 µM].
`CCOC(=O)CC1C(=O)NCCN1S(=O)(=O)c1ccc(Cl)c(Cl)c1` (stereo unspecified): the AC50 was 11.2 µM (active).
Turning to `N#C/C(=C\Nc1ccccn1)C(=O)c1ccco1`, the activity, negative = inhibition is -6.24% [at 11.4 µM].
On to `CCn1c(CNC(=O)COc2ccc(C(C)C)cc2)nnc1SCC(=O)Nc1cc(F)ccc1C`, for which the AC50 is 28.2 µM (active).
Take `Cc1ccc(S(=O)(=O)Nc2nc(C)c(NC(=O)Nc3ccc(Cl)cc3Cl)s2)cc1`: the half-maximal activity concentration (AC50) is 14.1 µM (active).
Consider `Cn1cccc1C(=O)N1CCC2(CCN(C(=O)Nc3ccccc3)CC2)CC1`, for which the “activity, negative = inhibition” value is -13.8%.
Same read-out and setting: as for `COC(=O)c1ccccc1NC(=O)CSc1nnc(C(CO)NC(=O)c2ccccc2Cl)n1C` (stereo unspecified), the figure is -8.18%; as for `COc1ccc(NC(=O)N2CCCC3(CCN(C(=O)c4c(C)noc4C)CC3)C2)cc1`, 6.8%; as for `COC(=O)c1c(-c2cc(OC)c(OC)c(OC)c2)c2ccnc(OCc3ncccn3)c2c(=O)n1Cc1ccnc(C)c1`, -37.4%.
As to `Cc1cc(C)c(NC(=O)C(C)Sc2nnc(-c3ccco3)n2-c2ccccc2)c(C)c1` (stereo unspecified), the AC50 was 1.78 µM (active).
Take `CCNCc1cc(OCC)c(OCC(=O)NCCc2ccccc2)cc1Cl`: the half-maximal activity concentration (AC50) is 1.58 µM (active).
Turning to `CCOc1cc2[nH]c(=O)n(CCCC(=O)NCc3ccc(OC)cc3)c(=O)c2cc1OCC`, the “activity, negative = inhibition” value is -24.6%.
Still for that read-out and setting: the result for `COC(=O)N1CCC2(CCCN(Cc3ccccc3OC)C2)CC1` reads -22.1%; that for `CC(C)(C)N1C(=O)[C@H]2[C@@H]3[C@H](O)C=CC(=O)[C@H]3CC[C@H]2C1=O`, 23.7% [at 11.4 µM].
As for `COc1ccc(CONS(=O)(=O)c2ccc(NC(C)=O)cc2)cc1Cl`, the AC50 was 2.24 µM (active).
Consider `FC(F)Sc1ccc(N=C2NN=C(c3ccc4c(c3)OCCO4)CS2)cc1`, for which the AC50 was 2.24 µM (active).
As for `COc1ccc(-n2c(C)n[nH]c2=O)cc1OC`, the “activity, negative = inhibition” value was -2.09%.
As to `CCC(=O)c1ccc(OCC(O)CN(CCc2ccccc2)Cc2ccccc2)cc1` (stereo unspecified), the AC50 is 1.12 µM (active).
`CC(C)CC(=O)N1CCC(O)(CS(=O)(=O)Cc2ccc(Cl)cc2)CC1`: the “activity, negative = inhibition” value was -5.81%.
Turning to `Cc1ccc(OCCCOc2cccc3cccnc23)cc1C`, the AC50 is 1.12 µM (active).
In the case of `CCNc1ncc2nc(-c3cccc(C#N)c3)c(=O)n(CCC#N)c2n1`, the “activity, negative = inhibition” value was -14.5%.
As to `CCCN(CCC)CCNC(=O)C1CCCN(S(=O)(=O)c2ccc3c(c2)oc(=O)n3C)C1` (stereo unspecified), the AC50 entry was “inactive”.
Regarding `CC(C)C(=O)N[C@@H]1CCCN1C(=O)/C=C\c1ccccc1`, the activity, negative = inhibition is -31.2% [at 11.4 µM].
As for `CC(C)CN1CC[C@@]2(CCCN(C(=O)c3csnn3)C2)C1`, the “activity, negative = inhibition” value was 9.51%.
Consider `Clc1ccc(/C=N/c2c(-c3ccc(Cl)cc3)nc3n2CCS3)cc1`, for which the AC50 is 14.1 µM (active).
With `Cc1cccc(NC(=O)N(Cc2nc3ccccc3c(=O)[nH]2)C2CCCC2)c1`, the AC50 was 15.8 µM (active).
As for `COc1ccc(-c2cc(C(F)(F)F)nc(N3CCOCC3)n2)cc1OC`, the AC50 is 2.24 µM (active).
In the case of `O=C(COc1cccc2ccccc12)N1c2ccccc2CCc2ccccc21`, the AC50 was 0.447 µM (active).
Still for that read-out and setting: as for `N#Cc1cccc(NC(=O)N2CC3(CCN(C(=O)c4cc(C(F)(F)F)cc(C(F)(F)F)c4)CC3)C2)c1`, the figure is 0.631 µM (active).
The same measure, in the same setting: the result for `O=C1c2cccnc2C(=O)N1Cc1ccc(F)cc1` reads 8.91 µM (active); that for `O=C(c1ccc(Br)cc1)c1cc([N+](=O)[O-])ccc1N1CCCCC1`, 1.26 µM (active).
Regarding `Cc1ccc(-n2c(C)cc(/C=C(\C#N)C(=O)NCC3CCCO3)c2C)cc1` (stereo unspecified), the AC50 was 3.16 µM (active).
As to `Cc1ccc(C2C(C(=O)c3ccco3)=C(O)C(=O)N2c2nnc(C)s2)cc1` (stereo unspecified), the “activity, negative = inhibition” value is -20%.
With `CC(C)c1nnc(-c2ccc(Cl)cc2)c(N(C)C)n1`, the AC50 was 2.51 µM (active).
For the molecule `Cc1cccc(CNc2cc(-c3ccc(N(C)C)cc3)ncn2)c1`, the AC50 is 3.16 µM (active).
Take `COc1ccc(NC(=O)CSc2nncn2C)c([N+](=O)[O-])c1`: the AC50 was 31.6 µM (active).
Turning to `Cc1ccc(N=Cc2cc(C)n(C3CCCC3)c2C)cc1`, the AC50 is 17.8 µM (active).
With `CCOC(=O)C1C(=O)C=C(/C=C/c2ccccc2)CC1c1ccc(Cl)cc1` (stereo unspecified), the AC50 is 8.91 µM (active).
As to `COc1ccc(C(=O)N2CC3(CC(c4cccc([N+](=O)[O-])c4)=NO3)C[C@H]2C(=O)NCC(N)=O)cc1` (stereo partly specified), the “activity, negative = inhibition” value is -24.6%.
For the molecule `COc1ccc([C@H](O)c2ccccn2)cc1`, the activity, negative = inhibition was -15.9% [at 11.4 µM].
As for `O=C(c1csnn1)N1CCC2(CC1)CN(c1ccccn1)C2`, the “activity, negative = inhibition” value was -34%.
`CC(C)c1ccc(-c2nnn(CCC(=O)O)n2)cc1`: the “activity, negative = inhibition” value is -25.8%.
In the case of `Cn1ncc(C#N)c1/N=C/N1CCCCCC1`, the AC50 is 14.1 µM (active).
Same read-out and setting: the result for `CCC/C=C(\CCC)C(NS(=O)(=O)c1ccc(C(F)(F)F)cc1)c1ccccc1` (stereo unspecified) reads 0.398 µM (active).
On to `Clc1ccccc1NN(Cc1ccccn1)c1ccccc1Cl`, for which the AC50 is 3.98 µM (active).
Regarding `O=C(c1cccc(F)c1)N1CCC2(CCCN(Cc3ccncc3)C2)CC1`, the AC50 was 10 µM (active).
The same measure, in the same setting: as for `O=C1NCCN1Cc1ccccc1F`, the figure is 20 µM (active).
